Records with an inconclusive call do not appear. Entries that show only a call come without a potency. Activity calls are given as the source filed them. The call rests on the fitted dose curve.

Thyrotropin receptor (Homo sapiens), sequence (P16473 whole entry, looked up): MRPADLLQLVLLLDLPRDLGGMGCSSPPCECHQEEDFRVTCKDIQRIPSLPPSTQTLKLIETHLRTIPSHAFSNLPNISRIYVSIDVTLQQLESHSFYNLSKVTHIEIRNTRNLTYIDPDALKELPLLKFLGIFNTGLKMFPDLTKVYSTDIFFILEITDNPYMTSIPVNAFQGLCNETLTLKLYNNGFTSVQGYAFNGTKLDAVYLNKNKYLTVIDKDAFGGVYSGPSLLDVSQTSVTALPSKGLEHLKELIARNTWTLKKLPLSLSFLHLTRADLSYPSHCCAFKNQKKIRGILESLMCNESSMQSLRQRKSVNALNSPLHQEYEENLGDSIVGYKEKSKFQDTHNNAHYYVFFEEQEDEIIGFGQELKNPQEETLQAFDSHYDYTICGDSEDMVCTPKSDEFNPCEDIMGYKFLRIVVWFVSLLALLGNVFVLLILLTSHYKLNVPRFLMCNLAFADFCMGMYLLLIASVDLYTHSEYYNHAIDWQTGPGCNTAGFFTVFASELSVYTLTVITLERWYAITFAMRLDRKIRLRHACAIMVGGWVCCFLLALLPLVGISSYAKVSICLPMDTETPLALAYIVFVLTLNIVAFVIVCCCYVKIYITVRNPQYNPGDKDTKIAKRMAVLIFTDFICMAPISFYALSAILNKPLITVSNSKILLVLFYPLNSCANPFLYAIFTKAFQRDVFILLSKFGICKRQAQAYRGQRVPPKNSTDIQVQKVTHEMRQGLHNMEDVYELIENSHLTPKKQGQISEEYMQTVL

The target in the assay is Thyrotropin receptor (Homo sapiens) (UniProt P16473). The assay is described as follows: qHTS assay to identify small molecule agonists of the thyroid stimulating hormone receptor (TSHR) signaling pathway (AID 1224843). Further: nearly all actives have a fitted effect of over 45% in size. The following applies: TSHR-HEK293 cells, cAMP HTRF, agonist mode, 30 min; series mostly up to 92.4 µM. In a few lines:
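Agonist activity read as cAMP rise via d2/cryptate HTRF competition, 1 h room-temperature detection, in HEK293 cells expressing TSHR. Fifteen-point titrations, each run in triplicate, with a 30 min room-temperature incubation beforehand.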
In general terms: In qHTS, concentration-response curves come from the screen itself.
As to `CNC(=O)N(c1ccccc1)c1ccccc1`, the Potency result was “inactive”.

For `CC1(C)C(=O)N(Br)C(=O)N1Cl`, the Potency entry is “inactive”.

As for `CCCCCCCCSCCO`, the Potency result is “inactive”.

For `CC#N`, the Potency result is “inactive”.

Regarding `NC(=O)Nc1ccc(Cl)cc1`, the Potency entry was “inactive”.

In the case of `OC/C(Br)=C(\Br)CO`, the Potency result was “inactive”.

Turning to `CC1=CC(=O)CC(C)(C)C1(O)/C=C/C(C)=C\C(=O)O` (centres undefined), the Potency result was “inactive”.

Take `CCCOC(=O)c1ccc(N)cc1`: the Potency entry was “inactive”.

Turning to `CCCCC(CC)CNCC(CC)CCCC` (centres undefined), the Potency entry is “inactive”.

For the compound `O=C(CCC1CCN(Cc2ccccc2)CC1)c1ccc2c(c1)NCCCC2`, the Potency entry is “inactive”.

In the case of `CC(=O)OCC(=O)[C@H]1CC[C@H]2[C@@H]3CCC4=CC(=O)CC[C@]4(C)[C@H]3CC[C@]12C`, the Potency entry is “inactive”.

For the compound `COC(=O)c1cc(Cl)ccc1NS(=O)(=O)C(F)(F)F`, the Potency entry is “inactive”.

Regarding `CC(=O)CC(c1ccc([N+](=O)[O-])cc1)c1c(O)c2ccccc2oc1=O` (centres undefined), the Potency result was “inactive”.

As to `CCOC(=O)c1ccccc1OC`, the Potency result was “inactive”.

On to `c1cnc2c(n1)CCCC2`, for which the Potency result is “inactive”.

In the case of `CO[C@H]1O[C@H](CO)[C@@H](O)[C@H](O)[C@H]1O`, the Potency result was “inactive”.

On to `O=C(/C=C/c1ccccc1)OCCCc1ccccc1`, for which the Potency result was “inactive”.

On to `C=CCCCCCCCCCCCCCCCC`, for which the activation is -8.53% [at 8.39 µM] (inactive).

As for `CCCCC(=O)O[C@]1(C(=O)CO)CC[C@H]2[C@@H]3CCC4=CC(=O)CC[C@]4(C)[C@H]3[C@@H](O)C[C@@]21C`, the Potency entry is “inactive”.

Turning to `NC(=O)N(O)[C@@H]1C=C[C@H](Oc2cccc(Oc3ccc(F)cc3)c2)C1`, the Potency entry was “inactive”.

As for `CC1CC(O)CC(C)(C)C1` (centres undefined), the Potency entry was “inactive”.

Take `N#C[C@@H]1C[C@@H]2C[C@@H]2N1C(=O)[C@@H](N)C12CC3CC(CC(O)(C3)C1)C2`: the Potency entry is “inactive”.

On to `O=Cc1c(Cl)cccc1Cl`, for which the Potency entry is “inactive”.

In the case of `CC1(C)O[C@@H]2C[C@H]3[C@@H]4CCC5=CC(=O)C=C[C@]5(C)[C@H]4[C@@H](O)C[C@]3(C)[C@]2(C(=O)CO)O1`, the Potency entry was “inactive”.

Take `CCCCCCCCCCCCCCCCBr`: the activation is -0.411% [at 19 µM] (inactive).

As for `CCCCCCOC(=O)C(C)C`, the Potency entry was “inactive”.

Consider `COC(=O)c1cc(S(N)(=O)=O)ccc1OC`, for which the Potency entry is “inactive”.

`C=CC(C)(O)CCCC(C)CCCC(C)CCCC(C)C` (centres undefined): the Potency result was “inactive”.

Consider `CN1C(=O)CC(C)(c2ccccc2)C1=O` (centres undefined), for which the Potency entry is “inactive”.

Consider `C[C@]12CCC(=O)C=C1C=C[C@@H]1[C@@H]2CC[C@@]2(C)[C@H]1CC[C@@]21CCC(=O)O1`, for which the Potency entry is “inactive”.

In the case of `Cc1occc1C(=O)Nc1ccc(C(=O)N2CCC(F)(F)/C(=C\C(=O)N3CCC(N4CCCCC4)CC3)c3ccccc32)cc1`, the Potency result was “inactive”.

On to `CCCC1C(CC)=CC(CC)=CN1c1ccccc1` (centres undefined), for which the Potency entry was “inactive”.

`CC(=O)[C@H]1CC[C@H]2[C@@H]3C[C@H](C)C4=CC(=O)CC[C@]4(C)[C@H]3[C@@H](O)C[C@]12C`: the Potency result is “inactive”.

Turning to `C=CC(=C)CCCC(C)(C)OC(C)=O`, the Potency entry was “inactive”.

`O=S1OCCO1`: the Potency result was “inactive”.

Regarding `C1COCO1`, the Potency entry was “inactive”.

On to `CC(=O)Nc1ccccc1C`, for which the Potency result is “inactive”.

Take `COc1cc2[nH]c(=O)[nH]c(=O)c2cc1OC`: the Potency entry is “inactive”.

In the case of `N#C/C(=C1/SC[C@@H](c2ccc(Cl)cc2Cl)S1)n1ccnc1`, the Potency entry is “inactive”.
